DT40 TDP1 no CPT = qHTS for Inhibitors of human tyrosyl-DNA phosphodiesterase 1 (TDP1): qHTS in cells in absence of CPT. DT40 Tdp1-/- hTDP1 cells, no CPT, ATP luminescence, 48 h. Potency, µM (doses to about 46.2 µM), for the others: top-dose activity change, negative = growth inhibition, hits mostly inhibitors. 15% of 420,000 active. AID 686978, 2013; also: potency is read from the fitted curve at half-maximal effect; nearly all actives have a fitted effect of over 55% in size
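Luminescent ATP content (CellTiter-Glo) served as the growth readout. Knockout chicken DT40 cells expressing human TDP1 were exposed to compounds without camptothecin for a minimum 48 hr at 37 °C.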
HT1080 IDH1KD tx = qHTS for induction of synthetic lethality in tumor cells producing 2HG: qHTS for the HT-1080-IDH1KD cell line. Potency, µM (highest dose often 46.1 µM), for the others: at the highest dose activity, negative = toxicity, most hits filed as cytotoxic. AID 686971, 2013. 2% of 360,000 active. HT-1080 IDH1 knockdown viability, ATP luminescence, 48 h;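 also: potency is read from the fitted curve at half-maximal effect; 0% = DMSO wells and -100% = cell-free medium wells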
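IDH1KD HT-1080 cells, 750/well, RPMI + 5% FBS; compound pinned after 2 h settling; 48 h, 37 °C; CellTiter-Glo luminescence; % activity normalised to DMSO and no-cell wells; curves fitted, classed by r2 and efficacy.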
IL-1B inflam inh = qHTS for Inhibitors of Inflammasome Signaling: IL-1-beta AlphaLISA Primary Screen; activity change, % at 57.5 µM; 4.7% of 360,000 active; AID 743279, 2014; THP-1 LPS/ATP IL-1B secretion, AlphaLISA, 16 h; active compounds read low; in the data active = activity change below about -50%; inconclusive = mostly about -30% to -49%
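THP-1 cells pretreated 1 hr with compounds (up to 57.5 uM final), then stimulated with LPS (250 ng/mL final) plus ATP (1.25 mM final); secreted IL-1B measured by AlphaLISA after 16 hr, decreased signal indicating inhibition.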
HT1080-NT tox = qHTS for induction of synthetic lethality in tumor cells producing 2HG: qHTS for the HT-1080-NT fibrosarcoma cell line. HT-1080-NT fibrosarcoma viability, CellTiter-Glo ATP luminescence, 48 h. Potency, µM (titrated, usually from 46.1 µM), inactives show at the top dose activity, negative = less viability, usual class: cytotoxic. 1.6% of 360,000 active;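 also: NT is the 2HG producing partner of a matched IDH1 knockdown line; potency is read from the fitted curve at half-maximal effect; 0% = DMSO-treated cells and -100% = media-only wells without cells; nearly all actives have a fitted effect of over 55% in size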
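Compounds were tested in concentration-response format on HT-1080-NT cells for 48 hours at 37 degrees C. Cell viability came from CellTiter-Glo luminescence; curves were classified by r2, response magnitude and activity.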
ELG1 DNA repair = qHTS screen for small molecules that inhibit ELG1-dependent DNA repair in human embryonic kidney (HEK293T) cells expressing luciferase-tagged ELG1 | HEK293T ELG1-luciferase reporter, luminescence, 16 h; DNA damage induced by 5-fluorouridine | Potency, µM (highest dose often 46.1 µM), for inactives: top-dose activity change, negative = inhibition, usual class: inhibitors | 2.3% of 330,000 active | AID 504467, 2011; also: potency is read from the fitted curve at half-maximal effect; nearly all actives have a fitted effect of over 55% in size
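In this reporter screen, reduction of luminescence relative to DMSO vehicle indicated activity. Compounds and 5-fluorouridine were added together to 2,000 cells per well, incubated for 16 hr at 37 °C, then developed with ONE-Glo.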
TDP1 cell CPT = qHTS for Inhibitors of human tyrosyl-DNA phosphodiesterase 1 (TDP1): qHTS in cells in presence of CPT; chicken DT40 Tdp1-/-;hTDP1 cells + 20 nM CPT, ATP luminescence, 48 h; Potency, µM (series often up to 46.2 µM), inactives show at the top dose activity change, negative = growth inhibition, hits mostly inhibitors; 12% of 420,000 active; AID 686979, 2013; also: potency is read from the fitted curve at half-maximal effect; nearly all actives have a fitted effect of over 55% in size
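Chicken DT40 Tdp1-/- cells complemented with human TDP1, 400 cells/well, exposed to compounds plus 20 nM camptothecin for at least 48 h at 37 C; viability read as ATP content by CellTiter-Glo luminescence.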
* = called active by the depositor; i = inactive; ? = inconclusive; . = no result shown. A selection: hits, their analogues and other compounds. The true share with any hit is near 19%. Unless noted, calls follow the shape of the dose curve; as a rule, active = well fitted curve in the direction sought with a large enough effect; inconclusive = small, poorly fitted or top-dose-only effect, or another doubt; inactive = no such curve, though single readings can be large; an effect the other way counts as inactive or inconclusive. Unless noted, % is scaled to controls: 0 for no effect and ±100 for the full control effect.

SMILES	DT40 TDP1 no CPT	HT1080 IDH1KD tx	IL-1B inflam inh	HT1080-NT tox	ELG1 DNA repair	TDP1 cell CPT
CC(C)C(NC(=O)Nc1ccccc1)C(=O)Nc1cccc(S(=O)(=O)N(C)C)c1 (stereo not drawn)	?	-7.0%	-24.5	-7.9%	-9.7%	7.2%
Cc1cc(C(=O)COC(=O)c2ccc3c(c2)OCO3)c(C)n1Cc1cccs1	?	-12.5%	11.8	-5.4%	?	-14.7%
O=C(c1ccc2nc[nH]c2c1)N1CCN(c2cccc(C(F)(F)F)c2)CC1	16.4µM*	-7.0%	i	6.7%	7.0%	?
CC(C)[C@H](NC(=O)[C@H](Cc1ccccc1)n1c(=O)[nH]c2ccccc2c1=O)C(=O)N1CCC[C@H]1C(=O)O	15.3%	1.5%	-12.4	-0.1%	1.3%	-2.5%
Cc1ccc2nc(N3CCN(C(=O)c4ccco4)CC3)c3nncn3c2c1	16.4µM*	12.4%	-8.8	7.6%	?	?
CCCNC(=O)C1(C)CCN(CCC(=O)c2ccc(Br)cc2)C1 (stereo not drawn)	3.26µM*	?	-13.8	-20.4%	.	2.59µM*
Cc1cc(C)c(NC(=O)Nc2ccc3c(c2)OCO3)c(C)c1	?	3.1%	-3.2	2.9%	?	11.6µM*
CNC(=O)c1cc(C)c(-c2ccccc2)s1	20.6µM*	0.0%	9.7	1.9%	?	?
Cc1ccc2oc(C(=O)NCC(c3ccco3)N(C)C)c(C)c2c1 (stereo not drawn)	4.11µM*	0.0%	13.6	0.9%	?	?
CN(CCc1ccccc1)C(=O)c1ccc(NC(=O)Cc2ccc(NC(=O)C3CCN(C(=O)CCc4ccccc4)CC3)cc2)cc1	7.31µM*	?	23.5	?	.	14.6µM*
COc1ccc(CN2C[C@@H](CO)O[C@@H](n3cnc4c(N5CCN(c6ccccc6)CC5)ncnc43)C2)cc1	16.4µM*	18.4µM*	-19.6	?	.	?
CC1=NN(C(=O)c2ccccc2C)C(O)(c2ccc(Cl)cc2)C1 (stereo not drawn)	?	-26.8%	10.7	-19.7%	-6.5%	?
Cc1c(C(=O)N2CCN(C)CC2)oc2ccc(Br)cc12	-23.0%	-13.6%	?	-1.7%	?	-27.3%
CCOc1ccc(-c2cc(C(=O)NCCCN3CCN(CC)CC3)c3ccccc3n2)cc1	?	?	-71.2*	?	?	?
CCN(CC)S(=O)(=O)c1cccc(C(=O)N[C@H](C(=O)NCc2ccc(Cl)cc2)C(C)C)c1	14.6µM*	-20.3%	-22.5	-3.4%	?	23.1µM*
CCOc1ccc(OCCSc2nc3ccccc3c(=O)[nH]2)cc1	?	?	25.9	-1.5%	0.0%	?
COc1ccc(Nc2nc(-c3cccc([N+](=O)[O-])c3)nc3ccccc23)cc1	14.6µM*	?	-17.0	?	8.2µM*	?
COc1cc(CN2C[C@@H](CO)O[C@@H](n3cnc4c(N5CCN(c6ccccc6)CC5)ncnc43)C2)cc(OC)c1OC	14.6µM*	0.0%	-7.7	-3.1%	.	18.4µM*
COc1ccc(N(CC(=O)Nc2cccnc2)S(=O)(=O)c2ccccc2)cc1Cl	?	-8.5%	-1.0	-8.7%	-15.8%	-25.1%
COc1ccc(Cn2c(=O)cc(N)n(-c3ccccc3C)c2=O)cc1	?	16.4µM*	.	20.6µM*	?	?
CNC(=O)C1CC(=O)N(CCc2ccc(OC)c(OC)c2)C(=Nc2ccc(F)cc2)S1 (stereo not drawn)	?	1.1%	-76.9*	2.5%	-2.8%	7.2%
CCn1cnc2sc(C(=O)Oc3ccc(Br)cc3)c(C)c2c1=O	?	18.4%	-8.9	29.4%	16.0%	-12.9%
COc1ccc(CCn2ccc(O)c(Cc3c(F)cccc3Cl)c2=O)cc1OC	-22.6%	-7.0%	3.0	-0.9%	?	-10.9%
COCCCN1C(=O)C(CC(=O)NCc2cccc3ccccc23)CC(C(=O)N(C)C)=C1C (stereo not drawn)	-23.9%	-1.6%	-1.8	13.5%	.	-1.9%
CCn1cnc2sc(C(=O)N(Cc3ccc(N(C)C)cc3)Cc3ccco3)c(C)c2c1=O	?	-6.2%	-75.9*	-5.8%	?	?
SMILES	DT40 TDP1 no CPT	HT1080 IDH1KD tx	IL-1B inflam inh	HT1080-NT tox	ELG1 DNA repair	TDP1 cell CPT
CSc1ccc(C(=O)C2CCCN(C(=O)c3cccnc3SC)C2)cc1 (stereo not drawn)	16.4µM*	-3.5%	52.6	5.5%	-18.1%	?
O=C(c1ccncc1)N(Cc1ccccc1)Cc1nc2ccccc2c(=O)[nH]1	-8.9%	-1.9%	15.1	-7.4%	-1.9%	-0.3%
C=CCOn1c(=O)c(-c2ccc(OCC)cc2)[n+]([O-])c2ccccc21	-20.3%	?	-0.3	?	12.5%	4.9%
CC(=O)c1cccc(NS(=O)(=O)c2cc3c(cc2C)NC(=O)CO3)c1	-3.3%	-12.3%	11.1	3.4%	-14.3%	-12.4%
O=C1c2ccccc2[C@@H]2C[C@@H](O)[C@H](Nc3ccccc3)CCN12	-11.5%	1.3%	40.0	0.7%	?	13.1%
CNS(=O)(=O)c1ccc(CNC[C@H]2O[C@@H](n3cc(C)c(=O)[nH]c3=O)C[C@@H]2O)cc1	-3.7%	12.9%	15.4	-2.7%	.	2.2%
Cc1ccccc1C(=O)N(Cc1nc2ccccc2c(=O)[nH]1)C1CCCC1	?	?	-2.9	?	?	?
COCCNC(=O)C1CCCN(C(=O)COc2ccc(Cl)cc2Cl)CC1 (stereo not drawn)	-13.7%	17.1%	-6.9	27.3%	.	-10.5%
CCNC(=O)C1(C)CCN1CCS(=O)(=O)c1ccc(C)cc1 (stereo not drawn)	-3.3%	?	10.0	7.9%	.	-7.8%
CCOC(=O)[C@]12CCC=C1N(Cc1ccc(Cl)cc1Cl)C(=O)[C@H](CC(=O)NCc1cccs1)C2	20.6µM*	?	-61.3*	?	.	?
Nc1ccn(CCCNCC(c2ccccc2)c2ccccc2)c(=O)n1	-26.5%	6.2%	-4.1	-0.2%	.	1.1%
Cc1cccc(C)c1OCC(=O)N/N=C/c1ccc2c(c1)OCO2	3.66µM*	?	42.5	14.6µM*	-3.5%	2.91µM*
CC(C)Oc1ccccc1-c1cc(C(=O)N/N=C/c2cccnc2)c2ccccc2n1	?	-28.4%	i	-10.5%	14.5%	?
O=C(NCC1CCN(Cc2ccc(F)cc2)CC1)c1cc2ccc3cccnc3c2[nH]1	20.6µM*	.	.	.	.	16.4µM*
COc1cc2c(cc1OC)C(c1ccc(-c3cc(Cl)ccc3Cl)o1)=NCC2	1.64µM*	-6.6%	-93.5*	-6.7%	?	2.59µM*
CN(C)CCCCOc1ccc(F)cc1	?	10.6%	-5.4	14.3%	-6.0%	1.2%
